Sampled rows, rich in hits. Any-hit rate of the full collection: about 7.2%.
FLuc inh: Photinus pyralis luciferase inhibition; hit rate 2.5% among 76,000; Potency, µM (top dose mostly 115 µM), actives largely listed as inhibitors; purified P. pyralis luciferase, luminescence, biochemical; note: nearly all actives have a fitted effect of over 65% in size
Target sequence (P08659 whole entry, looked up): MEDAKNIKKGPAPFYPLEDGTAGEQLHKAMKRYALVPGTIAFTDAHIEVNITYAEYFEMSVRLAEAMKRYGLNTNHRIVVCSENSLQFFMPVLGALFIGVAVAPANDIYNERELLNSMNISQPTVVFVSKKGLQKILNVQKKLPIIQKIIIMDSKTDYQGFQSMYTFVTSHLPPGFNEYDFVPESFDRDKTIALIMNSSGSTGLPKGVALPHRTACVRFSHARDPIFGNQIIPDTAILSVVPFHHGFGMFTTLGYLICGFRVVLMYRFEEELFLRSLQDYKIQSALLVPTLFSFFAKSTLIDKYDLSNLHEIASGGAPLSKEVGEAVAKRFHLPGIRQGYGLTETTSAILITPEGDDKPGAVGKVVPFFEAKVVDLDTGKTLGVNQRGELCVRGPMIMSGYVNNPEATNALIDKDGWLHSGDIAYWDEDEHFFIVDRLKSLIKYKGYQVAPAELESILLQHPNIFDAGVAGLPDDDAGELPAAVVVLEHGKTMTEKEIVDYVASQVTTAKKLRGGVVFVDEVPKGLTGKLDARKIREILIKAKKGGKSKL
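Purified P. pyralis luciferase (10nM final) in 50mM Tris acetate pH 7.5, 10mM Mg acetate, 0.01% Tween-20, 0.05% BSA with 10uM D-luciferin and 10uM ATP. Compounds titrated qHTS. Luminescence imaged on CCD.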
SNCA expr inhib: reduces expression of the alpha-synuclein gene | hit rate 0.17% among 140,000 | Potency, µM (doses to about 57.2 µM), without a hit: top-dose activity change, negative = inhibition, actives largely listed as inhibitors | HEK-293 SNCA-luciferase knock-in, luminescence, 24 h;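 note: plate controls were DMSO cells for no effect and cell-free wells for full effect; nearly all actives have a fitted effect of over 45% in size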
hNpr1 antagonist: blocks ANP-stimulated signaling of human Npr1 receptor; HEK293 hNpr1 GloSensor cGMP, ANP-stimulated luminescence; Potency, µM (series often up to 46.3 µM), without a hit: at the highest dose activity change, negative = inhibition, usual class: inhibitors; hit rate 1.6% among 76,000; calls by dose curve; note: nearly all actives have a fitted effect of over 60% in size
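HEK293 cells stably expressing human Npr1 and cGMP GloSensor pGS-40F, loaded 2 h with 2% GloSensor reagent, given compound 30 min at room temperature. Luminescence read before and 20 min after 0.1 nM hNppA.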
SNCA viab count: reduces viability of HEK-293 SNCA reporter cells. HEK-293-SNCA-luc viability, GF-AFC fluorescence, 24 h. Potency, µM (highest dose often 57.1 µM), inactives show at the highest dose activity change, negative = cytotoxicity, usual class: cytotoxic. hit rate 0.12% among 150,000;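 note: 0% = DMSO-treated cells and -100% = medium-only wells without cells; nearly all actives have a fitted effect of over 30% in size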
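Cytotoxicity counterscreen: after 24 h compound treatment of genome-edited SNCA-luciferase HEK-293 cells, live-cell protease substrate GF-AFC read by fluorescence after 30 min; activity scaled between DMSO (0%) and medium-only (-100%), curves Hill-fitted.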
HEK293 tox: HEK 293 cell cytotoxicity | HEK 293 viability, ATP luminescence (CellTiter-Glo), 48-72 h | Potency, µM (top dose mostly 115 µM), for the others: at the highest dose activity change, negative = cytotoxicity, most hits filed as inhibitors | hit rate 6.6% among 94,000 | AID 1345083; note: nearly all actives have a fitted effect of over 60% in size
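ATP-coupled CellTiter-Glo luminescence served as viability read-out, recorded 10 min after reagent addition at room temperature. HEK 293 cells, 250 cells/well, had been incubated with pintool-transferred compound for 48 or 72 hr at 37 degree Celsius.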
3T3 cytotox: kills NIH 3T3 cells; NIH 3T3 viability, CellTiter-Glo ATP luminescence, 48-72 h; Potency, µM (highest dose often 96.7 µM), inactives show at the highest dose activity change, negative = cytotoxicity, hits mostly inhibitors; hit rate 4.3% among 94,000; AID 1345082; note: nearly all actives have a fitted effect of over 55% in size
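NIH 3T3 cells at 400 cells/well received 23 nL of compound by pintool and were incubated 48 or 72 h at 37 °C. Viability was read as ATP-coupled CellTiter-Glo luminescence.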
An asterisk follows results filed as active; i = inactive; ? = inconclusive; / = not tested or not shown; ! = not active in a repeat; [ ] = remark or other dose. Unless noted, calls come from the whole dose curve; as a rule, active = well fitted curve in the direction sought with a large enough effect; inconclusive = small, poorly fitted or top-dose-only effect, or another doubt; inactive = no such curve, though single readings can be large; an effect the other way counts as inactive or inconclusive. Unless noted, % is set by controls: 0 for no effect and ±100 for the full control effect; potency is the fitted concentration of half-maximal effect.

SMILES	FLuc inh	SNCA expr inhib	hNpr1 antagonist	SNCA viab count	HEK293 tox	3T3 cytotox
O=C(c1cnccn1)N1CCCC(c2ccccc2)(c2ccccc2)C1	i	-1%	6%	-2%	?	-13%
CC1=C[C@@H](CNCc2cccnc2)[C@H](C(C)C)C[C@H]1Cc1nnc(-c2ccccc2F)o1	i	-19%[87.6 µM]	-10%[70.6 µM]	-24%[87.6 µM]	?	-25%[138 µM]
COc1ccc(CCNC(=O)c2cc3n(n2)CC(c2ccc(Cl)cc2)OC3)cc1OC (stereo unspecified)	i	?	?	-28%	45µM*	?
O=C(Cn1ccn2nc(-c3ccc(F)cc3)c(CO)c2c1=O)Nc1cccc(Br)c1	i	-26%	-3%	-4%	45µM*	?
O=C(C1CCCC1)N1CC2(CCN(Cc3cccnc3)C2)Cc2ccccc21 (stereo unspecified)	/	-24%	/	?	45µM*	?
CC1=Nc2cc(C(=O)NCCCN(C)C)ccc2Sc2ccc(F)cc21	i	2%	2%	2%	50µM*	?
CC(=O)N1CCN(C(=O)C2CCc3nnc(C4CCN(C(=O)NC(C)(C)C)CC4)n32)CC1 (stereo unspecified)	/	-17%	/	11%	-19%	-18%
CN(C)C(=O)Cc1c[nH]c2ncc(-c3cnn(C)c3)cc12	i	11%[87.6 µM]	7%[70.6 µM]	-4%[87.6 µM]	-23%[230 µM]	?
Cc1noc(C)c1-c1cccc(CCOc2cnc3c(ccn3CC(=O)O)c2)c1	i	-11%[87.6 µM]	-2%[70.6 µM]	10%[87.6 µM]	?	50µM*
O=[S+]([O-])(c1cccc(C(F)(F)F)c1)N1CC(Oc2ccc(F)cc2F)C1	/	35%	/	9%	-20%	-19%
Cn1cc(-c2cnc(NC(=O)c3c[nH]c4ccccc34)c3c2CCO3)cn1	i	61%[87.6 µM]	-2%[70.6 µM]	-2%[87.6 µM]	-19%[172 µM]	?
COc1ccccc1Nc1ccnc(N2CCCC(C(=O)NCCc3ccccc3F)C2)n1 (stereo unspecified)	/	?	/	-1%[12.5 µM]	35µM*!	?
COc1ccc(-c2cc(C[C@@H]3C[C@H](NC(=O)c4ccccc4)C3(C)C)no2)cc1	i	?	?	-20%[87.6 µM]	?	?
O=C(Nc1ccccc1)O[C@@H]1CO[C@H]2[C@@H]1OC[C@@H]2n1nnnc1-c1ccc2c(c1)OCCO2	45µM*	53%	-13%	2%	-13%	-26%
c1ccc(CN2CCNc3cc(-c4ccncc4)ncc3C2)cc1	?	-15%[87.6 µM]	2%[70.6 µM]	-10%[87.6 µM]	?	-19%[138 µM]
COc1cccc(C(=O)N2CCC(N3C[C@H](O)C[C@H]3C(=O)NCc3ccc(F)cc3)CC2)c1	i	1%	1%	2%	i	i
O=C(Cc1c[nH]c2ncc(-c3cccnc3)cc12)NC1CCC1	i	-15%[87.6 µM]	10%[70.6 µM]	-4%[87.6 µM]	?	28µM*
O=C1NC(=NC2CCCC2)C2(CCCN(CC3CC3)C2)N1c1cccnc1 (stereo unspecified)	/	19%	/	-1%	-8%	?
Oc1ccccc1CN1CCOC[C@H]1c1ncc(-c2cccc(Cl)c2)[nH]1	i	-26%[87.6 µM]	-18%[70.6 µM]	1%[87.6 µM]	89µM*	?
CN1CCCN(S(=O)(=O)c2cccc(Br)c2)c2ccccc21	i	?	-23%	-28%	40µM*	?
O=[S+]1([O-])NCC2(CCN(Cc3ccc(OC(F)(F)F)cc3)CC2)Nc2ccccc21	i	-30%	1%	6%	40µM*	?
CN(C)c1cccc(C(=O)N2CCCN(c3cc(-c4ccc(F)cc4)[nH]n3)CC2)c1	22µM*	155%	-21%	-3%	?	3%
Cc1ccc(OC(=O)N2CCC(COc3ccc4c(cnn4CCC(=O)O)c3)CC2)cc1	i	?	-1%[70.6 µM]	-6%[87.6 µM]	?	-41%[138 µM]
COc1ccccc1-c1ccnc(N[C@H]2CO[C@H]3[C@@H]2OC[C@@H]3NS(=O)(=O)c2ccc3ccccc3c2)n1	i	5%	?	0%	32µM*	?
COCCOc1cc(C)c2c(c1C)C[C@H](C(C)C(=O)NCc1cccs1)CC2 (stereo partly specified)	i	?	-13%[70.6 µM]	-6%[87.6 µM]	50µM*	?
SMILES	FLuc inh	SNCA expr inhib	hNpr1 antagonist	SNCA viab count	HEK293 tox	3T3 cytotox
CCOC(=O)C(Cc1cccc(N2CCN([S+](=O)([O-])c3c(Cl)cccc3Cl)CC2)c1)OC (stereo unspecified)	/	/	/	/	20µM*	?
C=CCNC(=O)[C@@H]1Cc2cn(Cc3cc(C)on3)c3cccc(c23)[C@H](CC(C)C)N1	i	?	1%[70.6 µM]	?	71µM*	79µM*
Cc1ccc(-n2c(C3CCN(C(=O)c4ccco4)CC3)n[nH]c2=O)cc1	i	1%	2%	-5%	6%	22µM*
CC(=O)N1CCC2(CC1)CN(C(=O)c1cccc3[nH]ccc13)Cc1ccccc1O2	/	6%	/	0%	2%	-2%
COc1ccccc1-c1ccc(CN2CCC(NC(=O)c3cccc(Cl)c3)C2)cc1 (stereo unspecified)	/	/	/	/	20µM*	22µM*
CC(C)Cn1c(=O)c(C(=O)N2CCN(C(=O)Nc3ccccc3)CC2)nc2cccnc21	/	-14%	/	-1%	i	-17%
O=C1COCC2(CN1Cc1ccccc1)CN(c1cccnc1)C2	i	-2%[87.6 µM]	-2%[70.6 µM]	2%[87.6 µM]	-29%[172 µM]	89µM*
CN(C)[S+](=O)([O-])c1ccc2c(c1)OCCN(Cc1ccc(F)cc1)C2	i	1%[87.6 µM]	-20%[70.6 µM]	-5%[87.6 µM]	?	?
COc1cc(Cl)c(C)cc1NC(=O)CN1C(=O)NC(c2ccc(Cl)cc2)C2=C1COC2=O (stereo unspecified)	i	?	-15%	-20%	16µM*	18µM*
O=[N+]([O-])c1cccc(-c2noc([C@@H]3C[C@@H](O)CN3Cc3cccs3)n2)c1	?	65%[87.6 µM]	4%[70.6 µM]	2%[87.6 µM]	?	?
CN1CC(=O)N(C2CCCNCC2)Cc2c1ncnc2N1CCc2ccccc2C1 (stereo unspecified)	/	54%	/	-2%	1%	-10%
COc1ccccc1OCCNC(=O)C(C)C1CCOCC1 (stereo unspecified)	i	-29%	-8%	-2%[12.5 µM]	-5%	i
CN(C)C(=O)c1ccc(OC2CCN(C(=O)c3ccccc3F)CC2)nc1	i	1%	-3%	4%	-5%	-1%
COc1ccc(-c2cc(N3CCCC(NC(=O)c4ccoc4)C3)n[nH]2)cc1 (stereo unspecified)	22µM*	11%	-8%	-28%	?	-18%
Cc1ccc(-c2noc([C@@H]3C[C@@H](O)CN3Cc3ccccc3O)n2)cc1F	50µM*	59%[87.6 µM]	1%[70.6 µM]	-16%[87.6 µM]	?	45µM*

Source: PubChem BioAssay (National Center for Advancing Translational Sciences (NCATS))
